Data taken from PubChem BioAssay (NCI).
Where “and” joins values, the source holds several entries; their conditions need not be identical. Equal entries are not always repeated. Compounds without any hit were thinned out: in the full panel of roughly 83,000, 20% have a hit.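 Cell lines were cultured in 96-well plates, exposed to a single compound concentration, and assessed for percent growth 48 hours later.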 Values without a mark were called inactive. Calls of active or inactive are those of the source. How the source made its calls: active means growth percent below 10; inactive means the rest.

tested on: HCC-2998 colon; test: NCI-60 one-dose screen, 48 h (100 = growth as untreated, 0 = no growth, -100 = all killed); conditions: 10 µM unless noted

Compound | growth
O=C1Nc2cc(-c3ccc(NS(=O)(=O)c4ccc(-c5ccccc5)cc4)cc3)ccc2/C1=C/c1ccc[nH]1 | 50.8%
CCCSc1nnc(-c2sc3nc4ccccc4n3c2C)o1 | 112%
COc1ccc2[nH]c(O)c(N=Nc3nc(-c4ccc(C#N)cc4)cs3)c2c1 | 90.8%
CCOc1ccc2[nH]c(=O)c(C(c3nnnn3CC3CCCO3)N3CCN(Cc4ccccc4)CC3)cc2c1 (stereo not given) | 122%
Cc1cccc(NCC(=O)N2CCN(c3ncnc4c3cnn4-c3ccccc3)CC2)c1 | 86.4%
COc1ccc(NC(=O)CSc2nnc(-c3ccc(-c4nc5ccc(Cl)cc5[nH]4)cc3)o2)cc1 | 109%
N/C(=N\c1nc2ccccc2s1)NC(=O)Nc1ccccc1[N+](=O)[O-] | 8.25% (active)
N#CC1=C(c2cccs2)Nc2c(c(-c3ccccc3)nn2-c2ccccc2)C12C(=O)Nc1ccc(Cl)cc12 (stereo not given) | 26.1%
Cn1cc(-c2cc3nc(-c4cn(C)c5ncccc45)cc(N)n3n2)c2cc(F)ccc21 | 39.8%
C#CCN(C)CCCOc1ccc(N(C)C(=O)c2cc(C(C)C)c(O)cc2O)cc1Cl | -38.4% (active)
COc1cc(NC(=O)CSc2nnc(-c3ccc(-c4nc5ccc(Cl)cc5[nH]4)cc3)o2)cc(OC)c1OC | 68.9%
CS(=O)(=O)Nc1cc(-c2ccc3ncnc(N4CCc5cc(F)c(Cl)cc54)c3c2)cnc1Cl | 16.5%
CC1=C(C(=O)Nc2ccccc2)C(c2cccc3ccccc23)n2c(nc3ccccc32)N1 (stereo not given) | 90.5%
COc1cc(C2CC(c3ccc(C(F)(F)F)cc3)=Nc3c(N)nc(N)nc3N2)ccc1Oc1nc(Nc2ccc(F)cc2)nc(N(C)C)n1 (stereo not given) | -17.8% (active)
C[C@@H]1[C@H]2C[C@@H](C[C@H]1NCc1nc3ccccc3n1C1CCCCCC1)C2(C)C | 37.6%
CS(=O)(=O)Nc1cccc(-n2cnc3cc(-c4ccc(O)cc4)ccc32)c1 | 63.9%
COc1ccc2c(c1)C(=O)N(C)C2C1c2c(cc3c(c2OC)OCO3)CCN1C (stereo not given) | 63.2%
CCOc1ccc(-c2cc(-c3cc(C(C)C)c(O)cc3C)nn2-c2ccc(S(N)(=O)=O)cc2)cc1 | 4.6% (active)
O=C(c1ccc(O)cc1)C1[C@H](c2ccc(Cl)cc2)[C@@H](c2ccccc2)NC12C(=O)Nc1ccc(Br)cc12 (stereo not given in full) | -88.6% (active)
COc1cc(CNC(=O)C[C@H](C)CCC=C(C)C)ccc1OCc1cn(-c2ccccc2Cl)nn1 | 91.9%
Cc1ccc(Cl)cc1NC(=O)Nc1nc2ccc([N+](=O)[O-])cc2s1 | -10.1% (active)
COc1cc(/C=N/NC(=O)c2ccc(OCc3nc4ccc(C)cc4[nH]3)cc2)cc(OC)c1OC | 65.5%
COc1ccccc1/C=C/c1cccc(NC(=S)NCCCCN(C)C)c1 | -94.1% (active)
CC1(C)CC(=O)C2=C(C1)OC(N)=C(c1nc3ccccc3[nH]1)C2c1ccc(Cl)cc1 (stereo not given) | 76.9% and 111%
O=C1CCC(N2C(=O)c3cccc(NCCCCCC(=O)N4CCN(c5ccc6nc7c(nc6c5C(F)(F)F)C(=O)c5ncccc5C7=O)CC4)c3C2=O)C(=O)N1 (stereo not given) | -98% (active)
